Reference: PubChem BioAssay
For part of these data: Potency and affinity values are given separately. The source made the active and inactive calls.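 The calls were made as follows, unless noted: active = membrane potential signal rise above negative control mean plus 3 SD in both duplicates, also active in the earlier TRPC4 screen; inactive = the rest.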

Tests used:
[1] = test system: TRPC4 beta (transient receptor potential cation channel C4), mouse; assay: TRPC4 cation channel opening, retest – cell-based, Fluo4 calcium, HEK293 TRPC4beta/mu-opioid, duplicates, 10 µM, confirmation (AID 2426;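 active = fluorescence ratio normalized to control raised more than 50% in primary screen plus both repeat runs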;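 as to activation: percent rise of integrated ratio over buffer wells lacking compound which define 0%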); details: Fluo4 calcium fluorescence, at 10 µM; active compounds read high
[2] = test system: transient receptor potential cation channel C4 beta (TRPC4), mouse; assay: TRPC4 cation channel opening, second retest – cell-based, second round, Fluo4, HEK293 TRPC4beta/mu-opioid, 1 µM, confirmation (AID 2461;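 active = primary screen active and over 50% activation in each of two duplicate runs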;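 as to activation: 0% = wells without test compound as baseline of integrated fluorescence ratio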); details: Fluo4 calcium fluorescence, at 1 µM; active compounds read high
[3] = test system: TRPC4 (transient receptor potential cation channel C4 beta), mouse; assay: potentiation of DAMGO EC20 TRPC4 response – cell-based, second round, Fluo-4, HEK293 TRPC4beta/mu-opioid, 1 µM, confirmation (AID 2554;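 active = primary screen hit whose fluorescence ratio, in both repeats, exceeds the weak agonist control mean by 3 SD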); details: DAMGO EC20, Fluo-4 calcium flux, at 1 µM; active compounds read high
[4] = test system: TRPC4 beta (transient receptor potential cation channel C4), mouse; assay: potentiation of DAMGO EC20 TRPC4 response – cell-based, Fluo-4, HEK293 TRPC4beta/mu-opioid, confirmation (AID 2555;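 active = primary screen hit whose calcium fluorescence ratio, in both repeats, exceeds the weak agonist control mean by 3 SD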); details: DAMGO EC20, Fluo-4 calcium flux, at 10 µM; active compounds read high
[5] = target: Short transient receptor potential channel 4 (Mus musculus) (UniProt Q9QUQ5); assay: blockers of DAMGO-evoked TRPC4 calcium flux – cell-based, Fluo4, HEK293 TRPC4beta/mu-opioid, confirmation (AID 2636;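 active = calcium signal cut by more than 3 SD below the full-agonist control yet still positive, in both repeats and the earlier primary screen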); details: at 10 µM; active compounds read high
[6] = target: Short transient receptor potential channel 4 (Mus musculus) (UniProt Q9QUQ5); assay: blockers of DAMGO-evoked TRPC4 calcium flux – cell-based, second round, Fluo4, HEK293 TRPC4beta/mu-opioid, 1 µM, confirmation (AID 2637;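 active = calcium signal ratio cut to more than 3 SD under the fully stimulated control mean yet still positive, in both repeats and the primary screen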); details: at 1 µM; active compounds read high
[7] = target: Short transient receptor potential channel 4 (Mus musculus) (UniProt Q9QUQ5); assay: potentiation of DAMGO-evoked TRPC4 calcium signal – cell-based, HEK293 TRPC4/mu-opioid, Fluo-4 calcium, EC20 DAMGO, dose response (AID 434941;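 active = earlier screen potentiator hit that boosts the TRPC4 ion channel at some dose, with a dose response; inactive = no potentiation, no dose response, or not a prior hit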;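 also: calcium entry triggered by an EC20 dose of DAMGO at the co-expressed mu-opioid receptor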)
[8] = target: Short transient receptor potential channel 4 (Mus musculus) (UniProt Q9QUQ5); assay: block of DAMGO-driven TRPC4 calcium entry – cell-based, HEK293 TRPC4/mu-opioid, Fluo-4 calcium, dose response (AID 434942;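 active = primary screen inhibitor hit that blocks the TRPC4 channel at some tested dose, yielding a dose curve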)
[9] = target: Short transient receptor potential channel 6 (Mus musculus) (UniProt Q61143); assay: TRPC6 blockade by TRPC4 inhibitor hits – cell-based, HEK293, membrane potential dye, duplicate, selectivity assay for TRPC4 inhibitor project, confirmation (AID 434948;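 active = active in primary screen and both duplicates, each dropping signal beyond three positive-control SD with fluorescence still positive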); details: HEK293 TRPC6, membrane potential dye fluorescence, at 10 µM, stimulated with maximal-effect acetylcholine; active compounds read high
[10] = target: Short transient receptor potential channel 6 (Mus musculus) (UniProt Q61143); assay: TRPC6 opening by TRPC4 activator hits – cell-based, HEK293, membrane potential dye, duplicate, selectivity assay for TRPC4 activator project, confirmation (AID 434950); details: HEK293 TRPC6, membrane potential fluorescence, at 10 µM; activation: active compounds read high; outcome: activation;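 as to activation: 0% = buffer only wells and 100% = acetylcholine maximal-effect wells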
[11] = target: Short transient receptor potential channel 6 (Mus musculus) (UniProt Q61143); assay: positive modulators of mouse TRPC6 channel – HEK293 cells, membrane potential dye, duplicate, selectivity assay for TRPC4 potentiator project, confirmation (AID 434952;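 active = compound raising the membrane signal above positive-control mean plus 3 SD in both repeats, and a primary screen hit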); details: HEK293 TRPC6, membrane potential dye fluorescence, at 10 µM, maximal acetylcholine added after compound; active compounds read high
[12] = target: Short transient receptor potential channel 4 (Mus musculus) (UniProt Q9QUQ5); assay: calcium flux activators in TRPC4/5HT1a cells, counter-screen for TRPC4 activator project, cell-based, second counter screen, HEK293 TRPC4/5HT1a, Fluo-4 (AID 434977;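 active = calcium signal rise above buffer-control mean plus 5 SD in both duplicates, and also a hit in the primary screen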;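 as to activation: plate controls were assay buffer for no effect and maximal serotonin response for full effect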); details: Fluo-4 calcium flux, at 10 µM; active compounds read high
[13] = serotonin-gated TRPC4 signal block – cell-based, second counter screen, HEK293 TRPC4/5HT1a, Fluo-4, counter-screen for TRPC4 inhibitor project, confirmation (AID 434978;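 active = primary screen active whose calcium signal fell more than 3 SD beyond the full-serotonin control mean in both duplicate plates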;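 also: serotonin given first at submaximal then at maximal dose after compound preincubation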); details: Fluo-4 calcium flux, at 10 µM, serotonin added to trigger calcium flux; active compounds read high
[14] = test system: TRPC4 (mouse), co-expressed with 5HT1a in HEK293; assay: enhancement of serotonin-evoked TRPC4 response – cell-based, second counter screen, HEK293 TRPC4/5HT1a, Fluo-4, counter-screen for TRPC4 potentiator project, confirmation (AID 434979;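 active = signal rise over 3 SD above mean of control wells given weak agonist, in both repeats and first screen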); details: Fluo-4 calcium flux, at 10 µM, serotonin added at its EC20 dose; active compounds read high
[15] = nonspecific calcium rise without TRPC4 – cell-based, HEK293 mu-opioid receptor line, counter-screen for TRPC4 activator project, confirmation (AID 449723;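 active = hit in primary screen, with calcium signal over 5 SD above buffer well mean in both duplicates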;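 also: counter screen cells carry the mu-opioid receptor alone and lack TRPC4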); details: HEK293 mu-opioid cells, Fluo-4 calcium fluorescence, at 10 µM; active compounds read high
[16] = nonspecific potentiation of DAMGO calcium response – cell-based, HEK293 mu-opioid receptor line, counter-screen for TRPC4 allosteric potentiator project, confirmation (AID 449724;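 active = calcium signal rise more than 3 SD above the low-dose agonist control mean, in both duplicate plates and the primary screen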); details: HEK293 mu-opioid receptor cells, Fluo-4 calcium flux, at 10 µM, compound added before EC20 DAMGO stimulus; active compounds read high

Chain of Short transient receptor potential channel 6 (Mus musculus) (Q61143 whole entry, looked up): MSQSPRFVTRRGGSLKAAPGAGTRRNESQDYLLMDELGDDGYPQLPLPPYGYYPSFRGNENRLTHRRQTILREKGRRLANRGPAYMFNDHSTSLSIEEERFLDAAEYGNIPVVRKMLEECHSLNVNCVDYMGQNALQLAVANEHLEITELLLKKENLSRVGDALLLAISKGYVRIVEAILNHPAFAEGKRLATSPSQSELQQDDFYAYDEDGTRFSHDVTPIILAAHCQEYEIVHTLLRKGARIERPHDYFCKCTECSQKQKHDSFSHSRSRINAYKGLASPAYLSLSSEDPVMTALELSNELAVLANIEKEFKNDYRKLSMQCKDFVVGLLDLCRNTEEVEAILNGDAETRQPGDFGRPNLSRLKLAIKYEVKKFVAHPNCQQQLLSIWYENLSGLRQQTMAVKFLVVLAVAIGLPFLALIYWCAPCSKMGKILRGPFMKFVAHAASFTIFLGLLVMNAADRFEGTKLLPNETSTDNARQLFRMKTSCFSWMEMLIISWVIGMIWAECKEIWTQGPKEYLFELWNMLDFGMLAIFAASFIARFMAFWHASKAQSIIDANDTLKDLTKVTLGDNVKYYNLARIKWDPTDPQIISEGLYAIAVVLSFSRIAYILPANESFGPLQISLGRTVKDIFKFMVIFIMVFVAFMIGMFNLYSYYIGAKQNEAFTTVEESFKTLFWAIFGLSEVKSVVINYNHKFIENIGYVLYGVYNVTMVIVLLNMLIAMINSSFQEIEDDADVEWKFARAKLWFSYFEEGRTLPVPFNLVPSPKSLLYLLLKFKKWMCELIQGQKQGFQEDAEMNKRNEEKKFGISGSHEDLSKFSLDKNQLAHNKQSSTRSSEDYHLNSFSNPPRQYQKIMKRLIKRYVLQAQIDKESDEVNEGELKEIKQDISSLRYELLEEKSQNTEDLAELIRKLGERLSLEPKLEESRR
Chain of Short transient receptor potential channel 4 (Mus musculus) (Q9QUQ5 whole entry, looked up): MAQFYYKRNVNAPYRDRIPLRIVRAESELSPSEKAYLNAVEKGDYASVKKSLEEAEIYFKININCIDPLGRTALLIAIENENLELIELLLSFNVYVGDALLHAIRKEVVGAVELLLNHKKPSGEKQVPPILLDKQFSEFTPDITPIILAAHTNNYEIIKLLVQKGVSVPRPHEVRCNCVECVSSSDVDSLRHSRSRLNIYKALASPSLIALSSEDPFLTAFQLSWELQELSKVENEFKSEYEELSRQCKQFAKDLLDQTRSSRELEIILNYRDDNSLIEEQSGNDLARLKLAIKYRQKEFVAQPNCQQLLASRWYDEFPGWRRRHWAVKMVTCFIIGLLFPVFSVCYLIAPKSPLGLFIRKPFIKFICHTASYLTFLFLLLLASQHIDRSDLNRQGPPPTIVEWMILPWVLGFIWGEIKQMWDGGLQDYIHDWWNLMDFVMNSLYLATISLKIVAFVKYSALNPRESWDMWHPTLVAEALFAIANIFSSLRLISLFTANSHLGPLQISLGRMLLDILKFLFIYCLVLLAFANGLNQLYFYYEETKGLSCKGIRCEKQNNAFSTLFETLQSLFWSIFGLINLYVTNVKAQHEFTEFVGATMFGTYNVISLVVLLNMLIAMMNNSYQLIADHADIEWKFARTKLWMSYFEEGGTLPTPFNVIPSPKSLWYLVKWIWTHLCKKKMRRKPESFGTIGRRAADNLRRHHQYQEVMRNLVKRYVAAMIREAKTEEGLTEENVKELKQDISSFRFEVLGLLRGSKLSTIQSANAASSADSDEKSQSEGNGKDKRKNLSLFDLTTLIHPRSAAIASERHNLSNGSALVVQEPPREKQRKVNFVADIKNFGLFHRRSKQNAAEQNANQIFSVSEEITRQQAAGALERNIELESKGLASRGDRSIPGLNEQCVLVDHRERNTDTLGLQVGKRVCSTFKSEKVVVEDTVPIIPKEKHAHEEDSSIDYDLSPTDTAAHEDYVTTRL

CN(C)C(CNC(=S)Nc1cccc(Cl)c1)c1ccccc1 (stereo not given)
active: activation [1] 255% | activation [2] 127%
inactive: outcome [3] | outcome [4] | outcome [5] | outcome [6] | outcome [7] | outcome [8] | outcome [9] | outcome [10] | outcome [11] | outcome [12] | outcome [13] | outcome [14] | outcome [15] | outcome [16]

Cc1cc(C)n(-c2nc(SCCN(C)C)c3c4c(sc3n2)CCCC4)n1
active: activation [1] 162%
inactive: outcome [2] | outcome [3] | outcome [4] | outcome [5] | outcome [6] | outcome [7] | outcome [8] | outcome [9] | outcome [10] | outcome [11] | outcome [12] | outcome [13] | outcome [14] | outcome [15] | outcome [16]

COc1cccc(C(=O)N(C)CC2CCN(CCc3cccc(C(F)(F)F)c3)CC2)c1
inactive: outcome [3] | outcome [4] | outcome [5] | outcome [6] | outcome [7] | outcome [8] | outcome [9] | outcome [11] | outcome [12] | outcome [13] | outcome [14] | outcome [15] | outcome [16]
active: activation [1] 93% | activation [2] 77% | activation [10] 62.5%

Cc1cccc(C)c1OCC(O)CN (stereo not given)
active: activation [1] 90% | activation [10] 30.5% | activation [12] 20.1%
inactive: outcome [2] | outcome [3] | outcome [4] | outcome [5] | outcome [6] | outcome [7] | outcome [8] | outcome [9] | outcome [11] | outcome [13] | outcome [14] | outcome [15] | outcome [16]

CN1CCN(c2ccc(C(F)(F)F)cc2NC(=O)Nc2ccccc2)CC1
active: activation [1] 103% | potentiation [3] 24% | activation [12] 28.6% | potentiation [14] 33.3%
inactive: outcome [2] | outcome [4] | outcome [5] | outcome [6] | outcome [7] | outcome [8] | outcome [9] | outcome [10] | outcome [11] | outcome [13] | outcome [15] | outcome [16]

CSCCC(NS(=O)(=O)c1ccc2c(c1)c(=O)n(C)c(=O)n2C)C(=O)NC1CCN(Cc2ccccc2)CC1 (stereo not given)
active: activation [12] 8.04%
inactive: outcome [1] | outcome [2] | outcome [3] | outcome [4] | outcome [5] | outcome [6] | outcome [7] | outcome [8] | outcome [9] | outcome [10] | outcome [11] | outcome [13] | outcome [14] | outcome [15] | outcome [16]

Cc1cc(OCCCn2ccnc2)ccc1[N+](=O)[O-]
active: activation [1] 134% | potentiation [14] 18.2%
inactive: outcome [2] | outcome [3] | outcome [4] | outcome [5] | outcome [6] | outcome [7] | outcome [8] | outcome [9] | outcome [10] | outcome [11] | outcome [12] | outcome [13] | outcome [15] | outcome [16]

CC(C)(C)c1cc(Cl)ccc1OCCn1ccnc1
inactive: outcome [2] | outcome [3] | outcome [4] | outcome [5] | outcome [6] | outcome [7] | outcome [8] | outcome [9] | outcome [10] | outcome [11] | outcome [13] | outcome [15] | outcome [16]
active: activation [1] 57% | activation [12] 17.9% | potentiation [14] 14.1%

CCN1CCN(c2c(Cl)cccc2NC(=O)c2ccc3nsnc3c2)CC1
active: activation [1] 57% | potentiation [3] 22% | potentiation [4] 14%
inactive: outcome [2] | outcome [5] | outcome [6] | outcome [7] | outcome [8] | outcome [9] | outcome [10] | outcome [11] | outcome [12] | outcome [13] | outcome [14] | outcome [15] | outcome [16]

CC1CC(C)CN(CCCNC(=O)COc2cc(=O)n(C)c3ccccc23)C1 (stereo not given)
active: activation [1] 88% | activation [2] 80% | activation [12] 23.2% | potentiation [14] 26.9%
inactive: outcome [3] | outcome [4] | outcome [5] | outcome [6] | outcome [7] | outcome [8] | outcome [9] | outcome [10] | outcome [11] | outcome [13] | outcome [15] | outcome [16]

O=C(NNC(=S)NC(=O)c1ccccc1Cl)c1cccc([N+](=O)[O-])c1
inactive: outcome [2] | outcome [3] | outcome [4] | outcome [5] | outcome [6] | outcome [7] | outcome [8] | outcome [9] | outcome [11] | outcome [13] | outcome [14] | outcome [16]
active: activation [1] 120% | activation [10] 29% | activation [12] 77.4% | activation [15] 23%

Cc1c(CN2CCC(n3nccc3NC(=O)C3CC3)CC2)[nH]c2ccccc12
inactive: outcome [2] | outcome [3] | outcome [4] | outcome [5] | outcome [6] | outcome [7] | outcome [8] | outcome [9] | outcome [11] | outcome [12] | outcome [13] | outcome [14] | outcome [15] | outcome [16]
active: activation [1] 138% | activation [10] 26%

COc1cc(/C=C/C(=O)c2ccc3c(c2)OCO3)cc(Cl)c1O
active: activation [1] 113% | activation [10] 427% | activation [12] 69.2% | activation [15] 122%
inactive: outcome [2] | outcome [3] | outcome [4] | outcome [5] | outcome [6] | outcome [7] | outcome [8] | outcome [9] | outcome [11] | outcome [13] | outcome [14] | outcome [16]

CN(C)C(CNC(C(=O)Nc1ccc(F)cc1)c1ccccc1)c1ccccc1 (stereo not given)
inactive: outcome [3] | outcome [4] | outcome [5] | outcome [6] | outcome [7] | outcome [8] | outcome [9] | outcome [10] | outcome [11] | outcome [12] | outcome [13] | outcome [14] | outcome [15] | outcome [16]
active: activation [1] 126% | activation [2] 68%

O=C(CCC1CCCC1)c1c(O)c2ccccc2oc1=O
active: activation [1] 222% | activation [10] 25% | activation [12] 19.6% | activation [15] 51.5%
inactive: outcome [2] | outcome [3] | outcome [4] | outcome [5] | outcome [6] | outcome [7] | outcome [8] | outcome [9] | outcome [11] | outcome [13] | outcome [14] | outcome [16]
